Results published in PubChem BioAssay (NCATS).
Inconclusive results are not listed. Active and inactive are the calls of the source. Unless noted, the call rests on the fitted dose curve; in most records, active means well fitted curve in the direction sought with a large enough effect; inconclusive means small, poorly fitted or top-dose-only effect, or another doubt; inactive means no such curve, though single readings can be large; an effect the other way counts as inactive or inconclusive.

Assays:
[1] = molecular target: Glucocorticoid receptor (Homo sapiens) (UniProt P04150); assay: GR-GFP Redistribution (AID 450;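 active means compounds whose dose series gives a full or clear partial fitted curve of increased nuclear translocation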; further: potency means the concentration at half of the fitted maximal effect)
[2] = molecular target: Glucocorticoid receptor (Homo sapiens) (UniProt P04150); assay: GR-EFC Redistribution (AID 451; calls by dose curve; further: potency means the concentration at half of the fitted maximal effect); details: CHO-K1 GR-EFC translocation, beta-gal luminescence, 2 h
How it was run: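 CHO-K1 cells expressing nuclear EA and GR-ED fragments of b-gal; compounds titrated up to 46 uM final, 2 h at 37 C. GR nuclear translocation read as complemented b-gal luminescence after 1 h RT detection.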

[3] = molecular target: Mitogen-activated protein kinase 10 (Mus musculus) (UniProt Q61831); assay: JNK3 AlphaScreen Assay (AID 530; active means well fitted curve in either direction with a large enough effect, not every such curve was filed as active;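 further: kinase came from lysate of stimulated human HepG2 cells; signal reports phosphorylation of biotinylated GST-cJun 1-79 at Ser73 with 10 µM ATP; series mostly up to about 57 µM; on the % scale 0 is the no-effect control and ±100 the full control effect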)
How it was run: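 Activity was read by AlphaScreen after JNK3-containing HepG2 lysate (cytokine pre-activated) phosphorylated biotinylated GST-cJun with 10 uM ATP at room temperature. Phospho-Ser73 cJun antibody with Protein-A acceptor beads provided detection.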

[4] = molecular target: 3',5'-cyclic-AMP phosphodiesterase 4B (Homo sapiens) (UniProt Q07343); assay: qHTS Assay for Inhibitors of PDE-IV (AID 607; active means well fitted activation curve with a large enough effect in the main read-out, with a control signal flat, not every such curve was filed as active; further: % of control where 0% means no effect)
How it was run: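 Cell-based read-out of cAMP via a modified cyclic nucleotide-gated channel and membrane potential dye (535/590 nm) in HEK293 cells expressing PDE4 endogenously. Compounds tested up to 22.9 uM final; 100 uM RO 20-1724 reference.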

[5] = molecular target: Cytochrome P450 2C9 (Homo sapiens) (UniProt P11712); assay: qHTS Assay for Inhibitors and Substrates of Cytochrome P450 2C9 (AID 883); further: nearly all actives have a fitted effect of over 60% in size; further: potency means the concentration at half of the fitted maximal effect; on activity change, negative = inhibition: on the % scale 0 is the no-effect control and ±100 the full control effect
How it was run: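 Signal: luciferase luminescence reporting luciferin produced by CYP2C9. Conditions: 10nM enzyme, Luciferin-H 100uM at KM, 25mM KPO4, 37C, 60 min NADPH-driven reaction. Reference: 57uM sulphaphenazole as 100% inhibition.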

[6] = molecular target: Cytochrome P450 3A4 (Homo sapiens) (UniProt P08684); assay: qHTS Assay for Inhibitors and Substrates of Cytochrome P450 3A4 (AID 884); further: potency means the concentration at half of the fitted maximal effect; nearly all actives have a fitted effect of over 50% in size
How it was run: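 Luminescent readout of luciferin produced by CYP3A4 (20 nM) dealkylation of Luciferin-PPXE, 25 uM (its KM). NADPH-driven reaction ran 60 min at RT after 10 min compound preincubation; data scaled to 57 uM ketoconazole as 100% inhibition.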

[7] = molecular target: Cytochrome P450 3A4 (Homo sapiens) (UniProt P08684); assay: qHTS Assay for Activators of Cytochrome P450 3A4 (AID 885); further: nearly all actives have a fitted effect of over 65% in size
How it was run: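 Luminescent readout of luciferin formed from 25 uM Luciferin-PPXE (KM level) by 20 nM CYP3A4 in 200 mM KPO4, with 60 min NADPH-driven reaction at room temperature after 10 min compound exposure. Ketoconazole (57 uM) defined 100% inhibition.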

[8] = molecular target: Cytochrome P450 2D6 (Homo sapiens) (UniProt P10635); assay: qHTS Assay for Inhibitors and Substrates of Cytochrome P450 2D6 (AID 891); further: nearly all actives have a fitted effect of over 60% in size; further: potency means the concentration at half of the fitted maximal effect;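 on activity change, negative = inhibition: luciferin methyl ether substrate demethylated by CYP2D6 with NADPH regeneration; on the % scale 0 is the no-effect control and ±100 the full control effect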
How it was run: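 Luminescent read-out of luciferin formed by 5 nM human CYP2D6 demethylating 30 uM Luciferin-ME EGE (Km level) over 60 min at room temperature after NADPH regeneration addition. Data normalized to full inhibition by 1.43 uM quinidine.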

[9] = molecular target: Cytochrome P450 2C19 (Homo sapiens) (UniProt P33261); assay: qHTS Assay for Inhibitors and Substrates of Cytochrome P450 2C19 (AID 899); further: nearly all actives have a fitted effect of over 60% in size; further: potency means the concentration at half of the fitted maximal effect
How it was run: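 Signal comes from luciferase acting on luciferin released by CYP2C19-mediated hydroxylation of Luciferin-H EGE, 10uM (KM). Assay mix: 5nM enzyme, 50mM KPO4; 60 min at 37C with NADPH regeneration. Data normalized against 57uM ketoconazole.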

[10] = molecular target: DNA dC->dU-editing enzyme APOBEC-3G (Homo sapiens) (UniProt Q9HC16); assay: qHTS for inhibitors of Vif-A3G interactions: Validation (AID 588379); further: 0% is about no effect
How it was run: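 Yellow fluorescence (Ex 488, Em 500-530) of Vif-coexpressing HeLa A3G-eYFP cells, scanned by Acumen cytometer, reports blocked A3G degradation. Cells plated at 700/well overnight at 37 deg C before compound addition, then a further overnight compound incubation at 37 deg C.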

Sequence of 3',5'-cyclic-AMP phosphodiesterase 4B (Homo sapiens) (Q07343 whole entry, looked up): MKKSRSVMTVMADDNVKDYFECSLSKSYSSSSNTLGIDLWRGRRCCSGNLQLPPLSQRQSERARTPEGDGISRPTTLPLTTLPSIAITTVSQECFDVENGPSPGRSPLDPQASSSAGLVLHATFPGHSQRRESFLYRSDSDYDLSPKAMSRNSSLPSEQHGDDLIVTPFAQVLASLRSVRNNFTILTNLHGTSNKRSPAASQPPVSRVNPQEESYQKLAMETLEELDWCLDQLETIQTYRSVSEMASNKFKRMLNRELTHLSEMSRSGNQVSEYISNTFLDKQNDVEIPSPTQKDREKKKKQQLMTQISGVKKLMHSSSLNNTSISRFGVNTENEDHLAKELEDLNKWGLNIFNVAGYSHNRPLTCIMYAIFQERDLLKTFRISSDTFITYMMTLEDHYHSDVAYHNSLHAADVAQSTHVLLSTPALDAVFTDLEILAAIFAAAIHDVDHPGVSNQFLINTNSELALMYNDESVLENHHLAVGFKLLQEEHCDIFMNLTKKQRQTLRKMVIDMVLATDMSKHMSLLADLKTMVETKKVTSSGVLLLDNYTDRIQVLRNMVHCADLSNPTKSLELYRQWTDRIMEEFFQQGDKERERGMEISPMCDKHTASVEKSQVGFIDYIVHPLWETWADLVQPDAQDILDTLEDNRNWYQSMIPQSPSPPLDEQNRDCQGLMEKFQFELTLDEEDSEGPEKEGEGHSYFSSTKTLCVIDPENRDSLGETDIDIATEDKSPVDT
Sequence of Glucocorticoid receptor (Homo sapiens) (P04150 whole entry, looked up, the tested form may be a part): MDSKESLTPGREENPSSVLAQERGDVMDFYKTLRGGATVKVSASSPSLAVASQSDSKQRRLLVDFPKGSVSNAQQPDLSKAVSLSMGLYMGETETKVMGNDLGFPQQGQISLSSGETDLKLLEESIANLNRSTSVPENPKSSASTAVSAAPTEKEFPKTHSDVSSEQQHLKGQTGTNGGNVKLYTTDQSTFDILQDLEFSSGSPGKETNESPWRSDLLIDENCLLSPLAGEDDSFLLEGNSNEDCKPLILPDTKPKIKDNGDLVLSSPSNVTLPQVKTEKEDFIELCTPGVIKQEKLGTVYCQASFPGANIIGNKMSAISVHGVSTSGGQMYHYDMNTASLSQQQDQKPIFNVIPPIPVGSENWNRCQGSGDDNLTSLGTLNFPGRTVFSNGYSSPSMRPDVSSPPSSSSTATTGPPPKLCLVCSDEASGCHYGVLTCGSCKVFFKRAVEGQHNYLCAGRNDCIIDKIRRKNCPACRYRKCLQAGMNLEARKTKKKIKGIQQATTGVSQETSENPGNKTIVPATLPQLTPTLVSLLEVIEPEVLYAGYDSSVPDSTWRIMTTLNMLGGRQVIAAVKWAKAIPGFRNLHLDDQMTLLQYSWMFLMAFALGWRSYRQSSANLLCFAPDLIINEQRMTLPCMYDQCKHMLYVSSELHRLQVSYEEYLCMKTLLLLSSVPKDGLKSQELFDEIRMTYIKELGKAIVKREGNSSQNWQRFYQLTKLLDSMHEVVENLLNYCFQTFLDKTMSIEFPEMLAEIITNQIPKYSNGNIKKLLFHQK
Sequence of Cytochrome P450 2C9 (Homo sapiens) (P11712 whole entry, looked up): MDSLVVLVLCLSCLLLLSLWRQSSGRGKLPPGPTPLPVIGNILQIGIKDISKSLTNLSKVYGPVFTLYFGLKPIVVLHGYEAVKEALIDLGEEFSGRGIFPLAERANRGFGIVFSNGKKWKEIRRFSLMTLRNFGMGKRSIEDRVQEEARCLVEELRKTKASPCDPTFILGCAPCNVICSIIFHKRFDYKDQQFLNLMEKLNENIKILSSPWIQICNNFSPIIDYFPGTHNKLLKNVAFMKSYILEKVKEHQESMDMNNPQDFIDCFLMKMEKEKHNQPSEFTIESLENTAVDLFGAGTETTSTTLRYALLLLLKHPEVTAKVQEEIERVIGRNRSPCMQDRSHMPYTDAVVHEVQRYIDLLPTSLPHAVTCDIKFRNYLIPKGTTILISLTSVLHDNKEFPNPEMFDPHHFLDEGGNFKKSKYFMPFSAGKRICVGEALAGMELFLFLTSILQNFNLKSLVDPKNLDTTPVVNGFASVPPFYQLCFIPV
Sequence of Cytochrome P450 2C19 (Homo sapiens) (P33261 whole entry, looked up): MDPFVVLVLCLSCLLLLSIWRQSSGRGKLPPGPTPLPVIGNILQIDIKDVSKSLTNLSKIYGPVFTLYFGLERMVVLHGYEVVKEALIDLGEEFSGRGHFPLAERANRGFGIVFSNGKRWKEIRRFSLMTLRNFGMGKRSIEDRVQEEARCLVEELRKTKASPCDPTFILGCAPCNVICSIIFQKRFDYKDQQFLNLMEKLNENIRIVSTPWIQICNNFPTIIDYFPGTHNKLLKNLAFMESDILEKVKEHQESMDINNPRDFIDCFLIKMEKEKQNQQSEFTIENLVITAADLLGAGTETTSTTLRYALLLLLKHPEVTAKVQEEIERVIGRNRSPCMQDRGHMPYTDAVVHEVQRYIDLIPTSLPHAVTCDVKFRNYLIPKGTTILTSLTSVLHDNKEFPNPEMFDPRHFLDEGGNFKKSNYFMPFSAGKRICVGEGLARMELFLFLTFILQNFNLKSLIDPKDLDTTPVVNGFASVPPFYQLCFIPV
Sequence of Cytochrome P450 2D6 (Homo sapiens) (P10635 whole entry, looked up): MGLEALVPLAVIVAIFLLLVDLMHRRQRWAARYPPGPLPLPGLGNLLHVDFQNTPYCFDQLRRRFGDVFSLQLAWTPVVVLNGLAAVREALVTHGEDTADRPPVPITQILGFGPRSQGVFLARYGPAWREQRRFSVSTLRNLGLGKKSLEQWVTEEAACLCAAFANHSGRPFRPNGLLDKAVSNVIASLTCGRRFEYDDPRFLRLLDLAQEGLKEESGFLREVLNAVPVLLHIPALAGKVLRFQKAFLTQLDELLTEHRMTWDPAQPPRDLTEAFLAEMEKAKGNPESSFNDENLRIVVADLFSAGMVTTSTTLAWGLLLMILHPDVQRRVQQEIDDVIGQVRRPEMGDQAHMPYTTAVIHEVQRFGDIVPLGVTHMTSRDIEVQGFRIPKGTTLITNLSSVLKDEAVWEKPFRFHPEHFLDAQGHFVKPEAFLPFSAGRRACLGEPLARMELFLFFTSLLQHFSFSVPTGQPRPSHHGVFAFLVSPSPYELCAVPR
Sequence of Cytochrome P450 3A4 (Homo sapiens) (P08684 whole entry, looked up): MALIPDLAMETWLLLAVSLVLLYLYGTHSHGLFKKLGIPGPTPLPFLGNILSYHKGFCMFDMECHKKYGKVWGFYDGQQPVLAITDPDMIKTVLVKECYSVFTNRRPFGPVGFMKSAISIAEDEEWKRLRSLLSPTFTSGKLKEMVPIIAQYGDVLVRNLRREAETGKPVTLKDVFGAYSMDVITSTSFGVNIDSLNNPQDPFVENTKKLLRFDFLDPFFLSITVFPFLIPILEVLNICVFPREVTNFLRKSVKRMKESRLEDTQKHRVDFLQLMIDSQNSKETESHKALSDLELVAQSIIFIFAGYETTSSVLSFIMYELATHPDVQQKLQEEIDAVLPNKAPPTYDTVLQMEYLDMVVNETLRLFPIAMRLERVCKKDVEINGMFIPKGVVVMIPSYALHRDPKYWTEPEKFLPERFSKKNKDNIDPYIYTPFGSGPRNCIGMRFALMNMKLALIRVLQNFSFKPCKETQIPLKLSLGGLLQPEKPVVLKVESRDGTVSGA
Sequence of DNA dC->dU-editing enzyme APOBEC-3G (Homo sapiens) (Q9HC16 whole entry, looked up): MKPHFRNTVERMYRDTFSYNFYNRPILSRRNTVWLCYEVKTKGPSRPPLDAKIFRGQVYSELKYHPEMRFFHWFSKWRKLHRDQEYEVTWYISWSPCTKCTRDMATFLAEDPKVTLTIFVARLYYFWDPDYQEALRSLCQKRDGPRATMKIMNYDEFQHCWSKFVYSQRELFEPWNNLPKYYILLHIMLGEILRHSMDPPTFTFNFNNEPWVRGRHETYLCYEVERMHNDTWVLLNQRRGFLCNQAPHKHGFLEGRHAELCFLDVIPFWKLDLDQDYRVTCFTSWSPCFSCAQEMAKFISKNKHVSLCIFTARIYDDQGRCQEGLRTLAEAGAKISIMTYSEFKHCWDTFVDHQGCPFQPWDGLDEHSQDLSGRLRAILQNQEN

Cn1c(NCC(O)c2ccccc2)nc2c1c(=O)n(Cc1ccc(Cl)c(Cl)c1)c(=O)n2C (stereo not drawn)
inactive: Potency [1] > 20.6 µM

Nc1nonc1C(=O)NCCN=Cc1cc(Cc2ccccc2)cc(Br)c1O
inactive: Potency [1] > 20.6 µM

O=c1c(O)c(-c2ccccc2)oc2cc(O)cc(O)c12
active: Potency [5] 3.16 µM | Potency [6] 15.8 µM | Potency [8] 20 µM | Potency [9] 3.98 µM
inactive: Potency [1] > 46 µM | Potency [2] > 46 µM | Potency [3] | Potency [4] | Potency [7] | outcome [10]

C[C@H]1[C@H](C)CC[C@@]2(C(=O)O)CC[C@]3(C)C(=CC[C@@H]4[C@@]5(C)CC[C@H](O)C(C)(C)[C@@H]5CC[C@@]43C)[C@@H]12
inactive: Potency [1] > 46 µM | Potency [2] > 46 µM | Potency [3] | Potency [4]

CC(C)C1=CC2=CC[C@H]3[C@@](C)(CCC[C@]3(C)C(=O)O)[C@@H]2CC1
inactive: Potency [1] > 46 µM | Potency [2] > 46 µM | Potency [3] | Potency [4] | Potency [8]
active: Potency [5] 12.6 µM | Potency [9] 25.1 µM

OCc1ccncc1.OCc1ccncc1.[Cl][Pt]([Cl])([Cl])[Cl]
inactive: Potency [1] > 46 µM | Potency [2] > 9.22 µM | activity change, negative = inhibition [3] 0.578% [at 11.4 µM] | Potency [4]

Cc1ccc2[nH]c3c(N4CCN(Cc5ccccc5)CC4)ncnc3c2c1
inactive: Potency [1] > 20.6 µM

CC(=O)O[C@H]1C(=O)[C@]2(C)[C@H]([C@H](OC(=O)c3ccccc3)[C@@]3(O)C[C@H](OC(=O)[C@@H](O)[C@@H](NC(=O)c4ccccc4)c4ccccc4)C(C)=C1C3(C)C)[C@]1(OC(C)=O)CO[C@@H]1C[C@@H]2O
inactive: Potency [1] > 46 µM | Potency [2] > 46 µM | Potency [3] | Potency [4]

CC1=CC(=O)CC(C)(C)[C@@]1(O)/C=C\C(C)=C\C(=O)O
inactive: Potency [1] > 46 µM | Potency [2] > 46 µM | Potency [3] | Potency [4] | Potency [5] | Potency [8] | Potency [9]

N#CC(C(=O)NC1CC1)c1nc2ccccc2nc1N1CCN(C/C=C/c2ccccc2)CC1 (stereo not drawn)
inactive: Potency [1] > 20.6 µM

CCCC[C@H](CC)CN=C(N)NC(N)=NCCCCCCN=C(N)NC(N)=NC[C@@H](CC)CCCC
inactive: Potency [1] > 20.6 µM | Potency [2] > 20.6 µM | Potency [3] | Potency [4]
active: Potency [8] 3.16 µM

CN[C@@H]1[C@H](O)[C@H](NC)[C@@H]2O[C@]3(O)C(=O)C[C@@H](C)O[C@H]3O[C@@H]2[C@H]1O
inactive: Potency [1] > 46 µM | Potency [3] | Potency [4]
